This note sets out measurements from PubChem BioAssay (Tox21).

Where “and” joins values, the source holds several entries; their conditions need not be identical. Identical values can stand only once. Inconclusive results are not listed. Calls of active or inactive are those of the source. Unless noted, the call rests on the fitted dose curve; in most records, active means well fitted curve in the direction sought with a large enough effect in the repeat runs; inconclusive means weak or mixed curves; inactive means no such curve, though single readings can be large; an effect the other way counts as inactive or inconclusive.

Experiment [1] can be described thus: qHTS assay to identify small molecule agonists of the RXR signaling pathway - cell viability counter screen (AID 1159529).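 Further: HEK 293T cells carrying an RXR-alpha UAS beta-lactamase reporter; series mostly up to about 77 µM; nearly all actives have a fitted effect of over 50% in size.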 The gist of the method:
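Steps: seed RXR-alpha-UAS-bla HEK 293T cells in assay medium containing 2% charcoal-stripped FBS; incubate 5 hr; add compounds in DMSO; incubate 16 hr at 37 C; after the bla read, add CellTiter-Glo and read luminescence at 30 min.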
On the technique in general: Quantitative high-throughput screening tests each substance at several concentrations.

A short description of experiment [2]: qHTS assay to identify small molecule antagonists of the retinoid acid receptor (RAR) signaling pathway - cell viability counter screen (AID 1159551). Further: nearly all actives have a fitted effect of over 35% in size. The gist of the method: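 Cells (C3RL4) are plated, incubated overnight, dosed with compound in DMSO, then given retinol at 1 uM final. After 6 h at 37 C, CellTiter-Glo is added and luminescence read following 30 min at room temperature.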

A short description of experiment [3]: qHTS assay to identify small molecule antagonists of the estrogen related receptor (ERR) signaling pathway - cell viability counter screen (AID 1224818). Further: series mostly up to about 46 µM. The gist of the method: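 ERR cells, 2,000/well; 6 h settle at 37 C/5% CO2; compound pin transfer (DMSO); 17.5 h at 37 C; CellTiter-Fluor, 30 min, fluorescence read.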
The nature of experiment [4]: qHTS assay to identify small molecule antagonists of the estrogen related receptor (ERR) signaling pathway (AID 1224819;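 further: luminescence from an ERR-driven luciferase reporter measured with One-Glo reagent; series mostly up to about 46 µM; nearly all actives have a fitted effect of over 50% in size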). The procedure, abridged: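 qHTS in ERR cells, 2,000/well, 1536 format. Cpd (DMSO) added after 6 h settle, 18 h 37 C. One-Glo luminescence, 30 min RT.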
Experiment [5] can be described thus: qHTS assay to identify small molecule agonists of the estrogen related receptor (ERR) signaling pathway (AID 1224820). Further: potency means the concentration at half of the fitted maximal effect. The procedure, abridged: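 An ERR cell line provided by NTP was seeded at 2,000 cells per well and allowed to settle for 6 h before compounds in DMSO were added. After 18 h at 37 C, luciferase activity was measured by One-Glo luminescence.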

In experiment [6] the test system is estrogen-related receptor alpha (ERRalpha) with PGC-1alpha coactivator, human. Nature of the experiment: qHTS assay to identify small molecule antagonists of the estrogen related receptor signaling pathway with the pleiotropic PPARgamma coactivator (PGC) (AID 1224821; calls by dose curve;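 further: series mostly up to about 46 µM; lower luminescence signal means antagonism of PGC/ERR signalling; nearly all actives have a fitted effect of over 50% in size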). The procedure, abridged: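 A PGC/ERR cell line supplied by NTP is seeded, allowed 6 h at 37 C, and treated with test compounds in DMSO for 18 h. Signal is then measured as luciferase luminescence using One-Glo.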

Experiment [7] can be described thus: qHTS assay to identify small molecule antagonists of the estrogen related receptor signaling pathway with the pleiotropic PPARgamma coactivator (PGC) cell viability counter screen (AID 1224822; further: series mostly up to about 46 µM). The gist of the method:
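Multiplexed viability counter screen run in PGC/ERR cells treated with compounds for 17.5 h at 37 C; live-cell protease signal measured by CellTiter-Fluor fluorescence.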

Experiment [8] in a line: qHTS assay to identify small molecule agonists of the estrogen related receptor signaling pathway with the pleiotropic PPARgamma coactivator (PGC) (AID 1224823). Further: potency means the concentration at half of the fitted maximal effect. The procedure, abridged: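 Compounds dissolved in DMSO are added by pin tool to PGC/ERR cells that have settled for 6 h, and incubation continues 18 h at 37 C. Reporter output is measured as One-Glo luminescence.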

Experiment [9] can be described thus: qHTS assay to identify small molecule antagonists of the estrogen related receptor (ERR) signaling pathway from Tox21 library - cell viability counter screen (AID 1224834). Further: nearly all actives have a fitted effect of over 30% in size. Further: potency means the concentration at half of the fitted maximal effect. The gist of the method: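 ERR cells, 2,000/well; 6 h settle at 37 C/5% CO2; pin-tool compound transfer in DMSO; 17.5 h at 37 C; CellTiter-Fluor, 30 min; fluorescence intensity.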
A short description of experiment [10]: qHTS assay to identify small molecule agonists of the constitutive androstane receptor (CAR) signaling pathway - cell viability counter screen (AID 1224836). Further: series mostly up to about 92 µM; nearly all actives have a fitted effect of over 45% in size. The procedure, abridged: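 Cells were seeded and incubated 4 hrs. Compounds were added across 15 concentrations together with PK11195 at 0.75 uM final. Plates were incubated 23 hrs at 37 C. CellTiter-Fluor was added and fluorescence measured.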

Experiment [11] is described as follows: qHTS assay to identify small molecule antagonists of the constitutive androstane receptor (CAR) signaling pathway - cell viability counter screen (AID 1224837). Further: series mostly up to about 92 µM; nearly all actives have a fitted effect of over 45% in size. The gist of the method:
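Viability was measured with CellTiter-Fluor in a HepG2 line carrying stably transfected hCAR and a CYP2B6-2.2kb construct. Cells were exposed for 23 hr at 37 C to 15 compound concentrations with 50 nM CITCO as agonist.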

The target of experiment [12] is Nuclear receptor subfamily 1 group I member 3 (Homo sapiens) (UniProt Q14994). Nature of the experiment: qHTS assay to identify small molecule antagonists of the constitutive androstane receptor (CAR) signaling pathway (AID 1224838).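 Further: HepG2 cells stably expressing hCAR with CYP2B6 luciferase reporter stimulated by CITCO; nearly all actives have a fitted effect of over 40% in size.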 The procedure, abridged:
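Antagonist mode used CITCO at a final 50 nM to activate CAR in human hepatoma HepG2 cells carrying stable hCAR and a 2.2 kb CYP2B6 promoter-luciferase construct. Compounds were tested at 15 concentrations over 24 h, with luminescence as the end point.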

For experiment [13] the target is unchanged. Kind of experiment: qHTS assay to identify small molecule agonists of the constitutive androstane receptor (CAR) signaling pathway (AID 1224839). Further: nearly all actives have a fitted effect of over 15% in size. Further: potency means the concentration at half of the fitted maximal effect. The procedure, abridged: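 Cells were plated and incubated 4 hrs, then dosed with compounds at 15 concentrations. PK11195 was added to 0.75 uM final. After 24 hrs at 37 C, luciferase luminescence was measured.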

A short description of experiment [14]: qHTS assay to identify small molecule antagonists of the estrogen related receptor signaling pathway with the pleiotropic PPARgamma coactivator (PGC) from Tox21 10K library - cell viability counter screen (AID 1224840; active means well fitted cell-killing curve with a large enough effect in the repeat runs, not every such curve was filed as active; further: nearly all actives have a fitted effect of over 40% in size). The procedure, abridged: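 Multiplexed viability counter screen in the PGC/ERR cell line: cells treated with DMSO-dissolved compounds for 17.5 hours at 37 C, then viability measured as CellTiter-Fluor fluorescence.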

Experiment [15] can be described thus: qHTS assay to identify small molecule antagonists of the estrogen related receptor signaling pathway with the pleiotropic PPARgamma coactivator (PGC) from Tox21 10K library (AID 1224841; call rule not given here; further: series mostly up to about 92 µM; actives are mostly falling curves and most rising ones were filed inactive; nearly all actives have a fitted effect of over 50% in size). The procedure, abridged: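 Steps: plate 2,000 PGC/ERR cells per well; incubate 6 h at 37 C with 5% CO2; transfer compounds from DMSO stocks by pin tool; incubate 18 h at 37 C; add One-Glo; measure luminescence 30 min later.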

Experiment [16] can be described thus: qHTS assay to identify small molecule agonists of the estrogen related receptor signaling pathway with the pleiotropic PPARgamma coactivator (PGC) from Tox21 10K library (AID 1224842). Further: nearly all actives have a fitted effect of over 15% in size. Further: potency means the concentration at half of the fitted maximal effect. The procedure, abridged:
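PGC/ERR reporter cell line, 2,000 cells per well, incubated 6 h at 37 C before 23 nL compound in DMSO was added. After 18 h at 37 C, One-Glo luminescence read following 30 min at room temperature.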

The nature of experiment [17]: qHTS assay to identify small molecule agonists of the retinoic acid receptor (RAR) signaling pathway (AID 1159553). The procedure, abridged: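 Seed C3RL4 reporter cells at 1,000 per well and incubate overnight at 37 C. Add compounds in DMSO, incubate 6 hr. Add luciferase reagent, wait 30 min at room temperature, read luminescence.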
Experiment [18] concerns the target Luciferin 4-monooxygenase (Photinus pyralis) (UniProt P08659). Nature of the experiment: qHTS assay to identify small molecule inhibitors of firefly luciferase (AID 1224835). Further: series mostly up to about 120 µM; nearly all actives have a fitted effect of over 25% in size. The gist of the method: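 Biochemical qHTS: compounds run as interplate titrations against purified firefly enzyme, with D-luciferin and ATP each at its KM concentration. Light output recorded by CCD imaging.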

The target in experiment [19] is Thyrotropin receptor (Homo sapiens) (UniProt P16473). Kind of experiment: qHTS assay to identify small molecule agonists of the thyroid stimulating hormone receptor (TSHR) signaling pathway (AID 1224843; calls by dose curve; further: nearly all actives have a fitted effect of over 45% in size). The procedure, abridged:
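Agonist-mode screen: TSHR HEK293 cells received test chemicals for half an hour at room temperature, then HTRF cAMP detection reagents for one hour prior to fluorescence measurement. Each chemical ran as a 15-concentration series, triplicated.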

The nature of experiment [20]: qHTS assay to identify small molecule antagonists of the retinoic acid receptor (RAR) signaling pathway (AID 1159552; further: nearly all actives have a fitted effect of over 50% in size; further: potency means the concentration at half of the fitted maximal effect). The procedure, abridged:
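Retinol at 1 uM final stimulated RARE-luciferase expression in C3RL4 cells exposed to test compounds for 6 hr at 37 C. Reduced luminescence, read 30 min after detection reagent, indicated pathway antagonism.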

Chain of Luciferin 4-monooxygenase (Photinus pyralis) (P08659 whole entry, looked up): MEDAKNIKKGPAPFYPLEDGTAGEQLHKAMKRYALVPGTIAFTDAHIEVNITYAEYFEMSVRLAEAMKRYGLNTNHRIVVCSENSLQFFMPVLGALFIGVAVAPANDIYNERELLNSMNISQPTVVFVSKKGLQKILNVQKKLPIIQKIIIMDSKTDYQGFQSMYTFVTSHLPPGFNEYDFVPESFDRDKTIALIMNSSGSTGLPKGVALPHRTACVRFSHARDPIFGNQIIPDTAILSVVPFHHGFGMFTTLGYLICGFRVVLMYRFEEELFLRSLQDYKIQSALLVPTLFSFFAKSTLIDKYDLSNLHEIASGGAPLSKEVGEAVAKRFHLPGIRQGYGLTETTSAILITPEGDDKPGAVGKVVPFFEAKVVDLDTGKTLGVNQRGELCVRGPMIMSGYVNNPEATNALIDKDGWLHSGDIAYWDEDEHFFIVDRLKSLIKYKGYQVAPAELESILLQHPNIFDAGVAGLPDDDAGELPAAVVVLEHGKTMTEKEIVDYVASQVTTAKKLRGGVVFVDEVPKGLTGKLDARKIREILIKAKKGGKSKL
Chain of Thyrotropin receptor (Homo sapiens) (P16473 whole entry, looked up): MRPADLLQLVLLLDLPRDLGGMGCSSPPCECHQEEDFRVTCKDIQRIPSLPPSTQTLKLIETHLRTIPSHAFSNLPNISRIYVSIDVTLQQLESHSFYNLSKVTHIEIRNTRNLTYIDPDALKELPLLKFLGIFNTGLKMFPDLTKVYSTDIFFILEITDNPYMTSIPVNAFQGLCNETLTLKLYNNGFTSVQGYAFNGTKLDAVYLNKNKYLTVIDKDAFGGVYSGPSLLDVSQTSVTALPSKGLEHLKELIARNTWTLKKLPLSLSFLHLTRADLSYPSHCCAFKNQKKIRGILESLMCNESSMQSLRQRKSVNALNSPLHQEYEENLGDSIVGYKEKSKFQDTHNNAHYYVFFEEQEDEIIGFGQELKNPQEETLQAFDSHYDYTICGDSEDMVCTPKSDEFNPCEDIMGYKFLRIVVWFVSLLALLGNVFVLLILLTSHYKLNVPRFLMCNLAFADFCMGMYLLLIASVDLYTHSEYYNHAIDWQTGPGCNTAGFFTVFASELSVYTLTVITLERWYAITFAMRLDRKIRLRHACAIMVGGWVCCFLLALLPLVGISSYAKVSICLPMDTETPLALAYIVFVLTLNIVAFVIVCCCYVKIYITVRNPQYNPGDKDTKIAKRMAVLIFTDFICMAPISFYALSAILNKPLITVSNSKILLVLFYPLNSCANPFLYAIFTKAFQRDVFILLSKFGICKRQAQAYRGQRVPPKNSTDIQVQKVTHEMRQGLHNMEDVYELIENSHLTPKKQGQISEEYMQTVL
Chain of Nuclear receptor subfamily 1 group I member 3 (Homo sapiens) (Q14994 whole entry, looked up): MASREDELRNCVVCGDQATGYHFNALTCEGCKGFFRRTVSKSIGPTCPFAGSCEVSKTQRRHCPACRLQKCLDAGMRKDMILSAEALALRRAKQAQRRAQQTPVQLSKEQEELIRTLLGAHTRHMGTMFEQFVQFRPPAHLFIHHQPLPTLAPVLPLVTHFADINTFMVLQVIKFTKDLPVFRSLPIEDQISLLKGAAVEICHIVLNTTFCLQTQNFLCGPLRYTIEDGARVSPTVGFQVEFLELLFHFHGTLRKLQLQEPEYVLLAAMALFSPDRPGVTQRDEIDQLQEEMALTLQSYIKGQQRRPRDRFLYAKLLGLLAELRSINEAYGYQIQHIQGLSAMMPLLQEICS

`NC(=O)c1cnccn1`: the Potency entry in experiment [1], in experiment [5], in experiment [8], in experiment [9], in [10] and in [11] was “inactive” in each case. The Potency entry in experiment [12], in experiment [13], in experiment [14], in experiment [15] and in experiment [16] was “inactive” in each case. In addition, the outcome in experiment [2], in [3], in [4], in experiment [6] and in experiment [7] was inactive.

As to `NS(=O)(=O)c1cc(C(=O)O)c(NCc2ccco2)cc1Cl`, the Potency result in [1], in [9], in experiment [18], in experiment [10], in experiment [11] and in experiment [14] was “inactive” in each case. For the same compound, the Potency entry in [15] and in [16] was “inactive” in each case. Moreover, the result in [2], in experiment [17] and in experiment [19] was inactive.

Take `NC(N)=O`: the Potency result in [1], in [9], in [10], in [11], in [12] and in experiment [13] was “inactive” throughout. Further, the Potency result in experiment [14] was “inactive”. Also, the outcome in [2] and in experiment [19] was inactive.

`O=C(O)C(=O)O`: the Potency entry in [1], in experiment [20], in experiment [9], in experiment [10], in experiment [11] and in experiment [14] was “inactive” each time. In addition, the call in [2], in experiment [17] and in experiment [19] was inactive.

In the case of `Cc1ccc(O)cc1`, the Potency result in experiment [1], in experiment [20], in experiment [9] and in experiment [14] was “inactive” in each case. In addition, the compound was called inactive in [2], in [17] and in experiment [19].

Consider `O=C(O)CCCCC(=O)O`, for which the Potency entry in experiment [1], in experiment [9], in experiment [10], in experiment [11] and in experiment [14] was “inactive” in each case. Also, the compound was called inactive in experiment [2] and in experiment [19].

`Oc1ccc(/C=C/c2cc(O)cc(O)c2)cc1`: the Potency result in [1], in [10], in experiment [11], in experiment [12], in [14] and in [15] was “inactive” each time. Further, the compound was classed as inactive in [2], in experiment [4], in experiment [7] and in experiment [19]. The Potency in experiment [20] was 49 µM (active) and 43.3 µM (active); in experiment [5], 3.62 µM (active); in [8], 11.4 µM (active); in experiment [9], 21.9 µM (active) and 21.7 µM (active) and 26.6 µM (active); in experiment [13], 19.5 µM (active) and 21.7 µM (active) and 29.8 µM (active); in experiment [16], 5.5 µM (active) and 4.86 µM (active) and 10.6 µM (active).

As to `CCCC(CCC)C(=O)O`, the Potency entry in [1], in experiment [9], in experiment [10], in experiment [11] and in experiment [14] was “inactive” throughout. Besides, the result in [2], in experiment [3], in [7] and in experiment [19] was inactive.

As for `O=C(O)c1cccc([N+](=O)[O-])c1`, the Potency result in [1], in experiment [9], in experiment [10], in experiment [11] and in experiment [14] was “inactive” throughout. Also, the outcome in experiment [2] was inactive.

For the compound `NC(=O)NC1NC(=O)NC1=O` (stereo not given), the Potency entry in [1], in [9], in experiment [18], in experiment [10], in [11] and in experiment [12] was “inactive” in each case. The Potency entry in experiment [13] and in [14] was “inactive” each time. In addition, the call in [2] and in experiment [19] was inactive.
